Measured values published in PubChem BioAssay AID1745853 (National Center for Advancing Translational Sciences (NCATS), 2022).
The campaign covered roughly 25,000 compounds. About 970 (3.9%) were called active. Roughly 8% stayed inconclusive and do not appear here. How the calls were made is not given here. The list comes from a sample in which actives are over-represented; it also holds similar structures and randomly drawn compounds.

Assays:
Assay in all cases: Primary Screen for Target Class Profiling of Small Molecule Inhibitors of Methyltransferases
[1] = molecular target: Catechol O-methyltransferase (Homo sapiens) (UniProt P21964); settings: purified enzyme, MTase-Glo SAH luminescence; activity change, negative = inhibition: at 40 µM, stronger effect = lower value; outcome: 40 uM
From the text: (§1) PI: Matthew D. Hall Ph.D. and Quinlin M. Hanson Ph.D.
(§2) National Center for Advancing Translational Sciences (NCATS)
(§3) National Institute of Health (NIH), Rockville, MD
(§4) Target class profiling (TCP) is a chemical biology approach amenable to investigating understudied biological targets. TCP is achieved by developing a generalizable assay platform and applying it to screen a curated set of compound libraries against representative members of a target class. Small molecule methyltransferases (SMMTase) are a subclass of methyltransferase that act on metabolites to modulate signaling pathways, metabolize xenobiotics, or balance the available methyl pool. We screened four curated libraries totaling 27,574 unique compounds against the SMMTases nicotinamide N-methyltransferase (NNMT), phenylethanolamine N-methyltransferase (PNMT), histamine N-methyltransferase (HNMT), glycine N-methyltransferase (GNMT), catechol O-methyltransferase (COMT), and guanidinoacetate N-methyltransferase (GAMT). The data generated by this TCP can be leveraged for informed tool molecule development. For example, in the associated publication we identified a chemotype of HNMT-selective inhibitors. Additionally, we identified a putative SMMTase-selective inhibitor with potential as a tool molecule for studying broader methyltransferase biology.
(§5) High-through put screening assays were developed at the National Center for Advancing Translational Science (NCATS) for the enzymes NNMT, PNMT, HNMT, GNMT, COMT, and GAMT. Enzymatic activity was measured as a function of SAM cofactor conversion using the MTase Glo kit (Promega) for all enzymes. All assays were performed in 1536-well format with substrates and SAM concentrations at KM values. Enzyme concentration and assay timing were optimized for 10-20% SAM conversion. Initial screening of 27,574 compounds was done as single-point assays using the highest compound concentration (40 uM). […] These compounds were replated in 11-point dose response and assayed against NNMT, PNMT, HNMT, GNMT, COMT, GAMT, and a counter-assay. The IC50 and efficacy (maximal response) values were determined for each dose-response curve. These values are also accounted for in the area under the curve (AUC) values.
(§6) PROTOCOL TABLE (as described by Inglese J, Shamu CE and Guy RK. 2007)
(§7) SEQUENCE No. (e.g., 1, 2, 3, etc.); […] (e.g., Cells, Incubation, Reagent, etc.); VALUE; DESCRIPTION.
(§8) 1; Reagent; 2 uL; SMMTase Enzyme (2x) in reaction buffer, columns 1- 48.
(§9) 2; Reagent; 1 uL; SAM (4x) in reaction buffer, columns 1-48.
(§10) 3; Controls; 23 nL; DMSO in column 4; sinefungin in DMSO (0 uM - 40 uM) in 7-point 1:2 dilution series (n = 2) in column 2.
(§11) 4; Compounds; 23 nL; Columns 5-48.
(§12) 5; Reagent; 1 uL; Substrate (4x) in reaction buffer, columns 2-48.
(§13) 6; Time; 20-30 min; Incubation.
(§14) 7; Reagent; 1 uL; MTase-Glo reagent (5X), columns 1-48.
(§15) 8; Time; 30 min; Incubation.
(§16) 9; Reagent; 5 uL; MTase-Glo Detection reagent, columns 1-48.
(§17) 10; Time; 30 min; Incubation, luminescence evolution.
(§18) 11; Detection; Luminescence; ViewLux uHTS Microplate Imager (PerkinElmer).
(§19) NOTES (numbers refer to Sequence numbers above)
(§20) 1, 2, 5. White Medium Binding Greiner 1536-well plates (Cat #789175-F, Greiner Bio-One, Monroe, NC); Reaction buffer: 50 mM Tris, pH 8.0, 3 mM MgCl2, 1 mM EDTA, 50 mM NaCl, 1 mM DTT, and 0.1 mg/mL BSA. Evaporation was prevented by covering assay plates with metal lids containing holes to allow gas diffusion.
(§21) 1. Six SMMTase were profiled: HNMT, GNMT, PNMT, COMT, NNMT, GAMT
(§22) 5. The corresponding substrate was used for each enzyme: HNMT - 5.3 uM Histamine; GNMT - >500 uM Glycine; PNMT - 16.2 uM Norephinephrine; COMT - 13.7 uM Norephinephrine; NNMT - 3.8 uM Nicotinamide; GAMT - 2.5 uM Guanidinoacetate.6, 8, 10. Room temperature
(§23) 6. Final reaction conditions: 10 nM COMT, 5 uM SAM, 15 uM norepinephrine, 50 mM Tris, pH 8.0, 3 mM MgCl2, 1 mM EDTA, 50 mM NaCl, 1 mM DTT, and 0.1 mg/mL BSA; refer to tables 2 and S1 for specific timing.
8. […]

[2] = molecular target: Glycine N-methyltransferase (Homo sapiens) (UniProt Q14749); settings: purified enzyme, MTase-Glo SAH luminescence; measured here: GNMT inhibition; at 40 µM; stronger effect = lower value
From the text: as §1, §2, §3, §4, §5, §6, §7, §8, §9, §10, §11, §12, §13, §14, §15, §16, §17, §18, §19, §20, §21, §22, §23
8. […]

[3] = molecular target: Guanidinoacetate N-methyltransferase (Homo sapiens) (UniProt Q14353); settings: purified enzyme, MTase-Glo SAH luminescence; measured here: GAMT inhibition; at 40 µM; stronger effect = lower value
From the text: as §1, §2, §3, §4, §5, §6, §7, §8, §9, §10, §11, §12, §13, §14, §15, §16, §17, §18, §19, §20, §21, §22, §23
8. […]

[4] = molecular target: Histamine N-methyltransferase (Homo sapiens) (UniProt P50135); settings: purified enzyme, MTase-Glo SAH luminescence; measured here: HNMT inhibition; at 40 µM; stronger effect = lower value
From the text: as §1, §2, §3, §4, §5, §6, §7, §8, §9, §10, §11, §12, §13, §14, §15, §16, §17, §18, §19, §20, §21, §22, §23
8. […]

[5] = molecular target: Nicotinamide N-methyltransferase (Homo sapiens) (UniProt P40261); settings: purified enzyme, MTase-Glo SAH luminescence; measured here: NNMT inhibition; at 40 µM; stronger effect = lower value
From the text: as §1, §2, §3, §4, §5, §6, §7, §8, §9, §10, §11, §12, §13, §14, §15, §16, §17, §18, §19, §20, §21, §22, §23
8. […]

[6] = molecular target: Phenylethanolamine N-methyltransferase (Homo sapiens) (UniProt P11086); settings: purified enzyme, MTase-Glo SAH luminescence; measured here: PNMT inhibition; at 40 µM; stronger effect = lower value
From the text: as §1, §2, §3, §4, §5, §6, §7, §8, §9, §10, §11, §12, §13, §14, §15, §16, §17, §18, §19, §20, §21, §22, §23
8. […]
On the % scale 0 is the no-effect control and ±100 the full control effect.

Sequence of Nicotinamide N-methyltransferase (Homo sapiens) (P40261 whole entry, looked up): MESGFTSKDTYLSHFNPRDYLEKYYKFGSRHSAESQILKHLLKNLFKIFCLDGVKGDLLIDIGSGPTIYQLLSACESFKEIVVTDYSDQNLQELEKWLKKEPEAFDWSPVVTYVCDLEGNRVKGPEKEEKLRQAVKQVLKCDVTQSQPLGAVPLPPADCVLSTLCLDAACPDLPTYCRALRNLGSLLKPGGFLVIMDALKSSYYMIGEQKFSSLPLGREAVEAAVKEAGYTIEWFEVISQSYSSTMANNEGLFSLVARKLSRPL
Sequence of Catechol O-methyltransferase (Homo sapiens) (P21964 whole entry, looked up): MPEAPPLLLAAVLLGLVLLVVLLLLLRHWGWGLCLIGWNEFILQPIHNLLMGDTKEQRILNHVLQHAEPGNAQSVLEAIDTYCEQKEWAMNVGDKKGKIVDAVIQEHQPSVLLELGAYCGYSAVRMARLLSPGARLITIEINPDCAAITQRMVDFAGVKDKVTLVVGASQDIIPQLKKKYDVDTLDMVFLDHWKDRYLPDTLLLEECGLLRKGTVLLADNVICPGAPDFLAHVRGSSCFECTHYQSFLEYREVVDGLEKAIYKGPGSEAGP
Sequence of Phenylethanolamine N-methyltransferase (Homo sapiens) (P11086 whole entry, looked up): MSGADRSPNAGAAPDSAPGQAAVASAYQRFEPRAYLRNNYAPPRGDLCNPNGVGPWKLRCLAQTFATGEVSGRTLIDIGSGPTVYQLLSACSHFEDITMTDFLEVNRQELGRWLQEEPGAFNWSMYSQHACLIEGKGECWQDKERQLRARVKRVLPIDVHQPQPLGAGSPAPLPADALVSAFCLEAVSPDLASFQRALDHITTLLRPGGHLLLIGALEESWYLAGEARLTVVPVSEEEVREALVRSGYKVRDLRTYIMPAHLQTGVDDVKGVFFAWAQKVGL
Sequence of Glycine N-methyltransferase (Homo sapiens) (Q14749 whole entry, looked up): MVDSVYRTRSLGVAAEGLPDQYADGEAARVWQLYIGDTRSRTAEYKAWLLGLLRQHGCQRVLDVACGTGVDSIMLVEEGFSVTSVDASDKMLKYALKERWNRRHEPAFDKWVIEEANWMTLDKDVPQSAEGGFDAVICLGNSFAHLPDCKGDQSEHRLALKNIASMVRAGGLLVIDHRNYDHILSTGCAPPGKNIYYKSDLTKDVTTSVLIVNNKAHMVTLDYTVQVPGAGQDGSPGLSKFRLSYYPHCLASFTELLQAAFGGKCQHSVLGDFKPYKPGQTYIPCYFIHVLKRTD
Sequence of Histamine N-methyltransferase (Homo sapiens) (P50135 whole entry, looked up): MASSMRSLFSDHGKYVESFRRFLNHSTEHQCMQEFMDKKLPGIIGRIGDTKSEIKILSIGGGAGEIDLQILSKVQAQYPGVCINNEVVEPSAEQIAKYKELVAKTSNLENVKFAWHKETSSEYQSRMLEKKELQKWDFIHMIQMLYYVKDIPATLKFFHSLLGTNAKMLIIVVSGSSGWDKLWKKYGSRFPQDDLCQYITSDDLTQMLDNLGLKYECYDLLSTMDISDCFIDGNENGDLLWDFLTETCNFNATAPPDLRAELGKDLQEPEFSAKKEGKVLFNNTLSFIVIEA

| Structure (SMILES) | activity change, negative = inhibition [1] | activity change, negative = inhibition [2] [%] | activity change, negative = inhibition [3] [%] | activity change, negative = inhibition [4] [%] | activity change, negative = inhibition [5] [%] | activity change, negative = inhibition [6] [%] |
| --- | --- | --- | --- | --- | --- | --- |
| Cc1ccc(C(=O)COC(=O)C(Cc2c[nH]c3ccccc23)NC(=O)c2ccc(Br)cc2)cc1 (centres undefined) | 9.4% (inactive) | 10.7 | 0 | 6.18 | -1.05 | 1.41 |
| CN(CCc1ccccn1)c1ncccc1CNC(=O)C1CCc2ccccc21 (centres undefined) | -4.9% (inactive) | -5.71 | -6.23 | -3.62 | -10.6 | -5.62 |
| CC(C)c1nccn1CCCNc1nc(-c2ccncc2)nc2c1cnn2C | -44.5% (active) | -59.1 | -50.1 | -86 | -53 | -25.5 |
| CC(C)Cn1c(=O)c2ccccc2n2c(=O)n(Cc3ccccc3)nc12 | 2.82% (inactive) | -1.72 | 0 | 6.83 | -9.64 | 0.863 |
| O=C(N[C@@H]1CN(C2CCOCC2)CC[C@@H]1CO)c1ccccc1 | -14.8% (inactive) | -7.11 | -12.7 | -6.52 | -17.2 | -14.2 |
| COC(=O)c1ncn2c1C(=O)N(Cc1cc(OC)ccc1OC)C(C)(C(=O)NCc1ccccc1)C2 (centres undefined) | -9.56% (inactive) | -4.3 | 3.99 | -2.02 | -4.11 | -4.82 |
| CC(C)Cn1c(=O)c2ccccc2n2c(CCC(=O)N3CCN(c4cccc(Cl)c4)CC3)nnc12 | -9.54% (active) | -27.4 | -4.12 | -10.4 | -53.7 | -12.4 |
| Cc1ccc(Cn2c(=O)c3ccc(C(=O)NC(C)C)cc3n3c(=O)n(Cc4cccc(F)c4)nc23)cc1 | 6.38% (inactive) | 4.35 | 1.49 | 7.79 | 5.05 | 6.91 |
| COc1ccc(C2Cn3nnc(-c4noc(C5CCC5)n4)c3CO2)cc1 (centres undefined) | -14.4% (inactive) | -9.87 | -9.12 | -7.42 | -17.1 | -12.5 |
| CCCn1c(=O)c2cc(Cl)ccc2n2c(SCC(=O)Nc3cccc(Cl)c3)nnc12 | -3.39% (inactive) | -7.66 | -0.122 | 1.87 | -14 | -4.95 |
| CN(Cc1cc(C2CC2)n[nH]1)C(=O)C(c1ccc(F)cc1)N(C)C (centres undefined) | 3.85% (inactive) | 1.91 | -0.305 | 1.69 | 0.211 | 2.27 |
| CCC(C)(C)NC(=O)c1cccc2c1CCN2C(=O)Nc1ccc(C)cc1 | -3.57% (inactive) | -1.49 | -2.95 | 1.94 | -7.5 | -2.44 |
| CCOc1ccccc1CN1CCC(Cc2nc(-c3cccnc3)n[nH]2)C1 (centres undefined) | -5.67% (active) | -4.21 | -1.54 | -56.9 | -49.4 | -12.9 |
| COc1ccc(NC(=O)CSc2nnc3n(CCCOC(C)C)c(=O)c4ccccc4n23)cc1 | 6.36% (inactive) | 1.3 | 1.9 | 7.77 | 6.56 | 5.87 |
| CN(CC(=O)N1CCC2(CCNCC2)CC1)Cc1cccnc1 | -5.94% (inactive) | -3.63 | -4.3 | -5.87 | -4.19 | -3.85 |
| CCCCN1C(=O)c2cc(C(=O)NCc3cccc(OC)c3)nn2CC1(C)C(=O)NC1CCCC1 (centres undefined) | 4.35% (inactive) | 5.79 | 1.34 | 1.56 | 5.98 | 5.6 |
| COc1cc2ncnc(Nc3cccc(Cl)c3F)c2cc1OC(=O)N1CCN(C)C[C@H]1C | -20.9% (inactive) | -14.7 | 0.224 | -20.1 | -5.9 | -15.1 |
| CCOc1ccc(CNC(=O)c2cc3n(n2)CC(C)(C(=O)NCc2ccc(F)cc2)N(C)C3=O)cc1OC (centres undefined) | 1.84% (inactive) | 2.33 | -5.76 | -2.91 | 3.94 | 6.92 |
| Nc1ccc2c3c(cccc13)C(=O)NC2=O | -69.4% (active) | -41.1 | -13 | -8.7 | -18.3 | -8.01 |
| CCOc1ccc(CNC(=O)c2ncn3c2C(=O)N(C2CC2)C(C)(C(=O)NCc2ccccc2Cl)C3)cc1 (centres undefined) | 11.3% (inactive) | 1.47 | 2.43 | 7.45 | 1.94 | 7.97 |
| CC1=C[C@@H](CNS(=O)(=O)c2cccc(C#N)c2)[C@H](C(C)C)C[C@H]1CC(=O)N(C)Cc1cccnc1 | -5.31% (inactive) | -4.49 | -3.45 | -4.55 | -23.9 | -6.65 |
| CCCC1c2ccc(C)n2CCN1C(=O)Nc1ccc(OCC)cc1 (centres undefined) | 1.32% (inactive) | 1.56 | 0 | -0.12 | 2.78 | 1.21 |
| CCCn1c(=O)c2ccc(C(=O)NC(C)CC)cc2n2c(=O)n(CC(=O)Nc3ccccc3)nc12 (centres undefined) | -0.37% (inactive) | 0.266 | 3.33 | 0.842 | -0.601 | 3.03 |
| Cc1cc(C[C@@H]2COC[C@@H]2NC(=O)c2cccc(-n3nc(C)cc3C)c2)on1 | -7.5% (inactive) | -5.02 | -7.68 | -5.59 | -12.1 | -25.6 |
